Most compounds without a hit are left out; they make up all but 3.5% or so of the library.
GPR151 ag: activates the human receptor GPR151. Q8TDV0. PathHunter beta-arrestin GPR151 cells, luminescence. activation, % at 11.2 µM. actives 1% (n = 650,000); in the data active means activation above about 4.9%
TEAD-YAP inh: TEAD-YAP interaction inhibition. actives 1.4% (n = 640,000). HEK-TIYL cells, TEAD-Gal4/YAP UAS-luciferase luminescence. AID 1259422. inhibition, % at 9.12 µM; in the data active means inhibition above about 32%
FBW7 activator: activators of human E3 ligase FBW7; Q969H0; AlphaScreen FBW7–phospho-cyclin E peptide binding, activator screen; normalized activity (activation), % at 26.1 µM; actives 0.13% (n = 650,000); in the data active means normalized activity above about 1.9%;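 further: purified mutant Fbw7 with reduced substrate affinity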
Target sequence (Q969H0 whole entry, looked up): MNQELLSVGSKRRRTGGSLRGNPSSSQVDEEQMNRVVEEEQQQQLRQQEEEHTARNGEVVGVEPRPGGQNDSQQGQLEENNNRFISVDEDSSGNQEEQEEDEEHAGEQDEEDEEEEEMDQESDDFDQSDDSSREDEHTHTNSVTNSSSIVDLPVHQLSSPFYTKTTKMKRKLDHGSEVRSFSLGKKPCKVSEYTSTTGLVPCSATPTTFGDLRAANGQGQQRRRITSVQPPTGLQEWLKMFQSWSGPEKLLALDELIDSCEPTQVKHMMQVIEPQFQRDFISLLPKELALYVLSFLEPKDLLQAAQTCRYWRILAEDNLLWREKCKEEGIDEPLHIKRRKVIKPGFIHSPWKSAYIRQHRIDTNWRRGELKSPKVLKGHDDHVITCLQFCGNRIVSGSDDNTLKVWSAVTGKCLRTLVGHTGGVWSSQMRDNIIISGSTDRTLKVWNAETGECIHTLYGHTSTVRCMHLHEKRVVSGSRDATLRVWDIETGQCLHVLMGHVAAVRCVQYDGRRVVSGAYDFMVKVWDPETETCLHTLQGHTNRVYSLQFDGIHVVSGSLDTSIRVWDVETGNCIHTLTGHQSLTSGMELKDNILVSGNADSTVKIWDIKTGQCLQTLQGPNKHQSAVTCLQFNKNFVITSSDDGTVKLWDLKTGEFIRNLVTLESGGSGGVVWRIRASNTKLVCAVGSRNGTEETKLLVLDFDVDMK
MITF primary: human MITF inhibition, primary screen | inhibition, % at 2.6 µM | O75030 | AlphaScreen MITF homodimerization, bead proximity signal | actives 0.91% (n = 650,000); in the data active means inhibition above about 50%
Hits are given with their value; ! = not confirmed by another sample.

How did CC1(C)CC(=NNC(=O)c2ccncc2)CC(C)(C)N1 do in these assays?
GPR151 ag: inactive; TEAD-YAP inh: inactive; FBW7 activator: inactive; MITF primary: inactive

Results for CCOC(=O)N1CCc2c(sc(NC(=O)/C=C/c3ccccc3Cl)c2C#N)C1 ?
GPR151 ag: inactive; TEAD-YAP inh: inactive; FBW7 activator: inactive; MITF primary: inactive

What do the screens show for `CC(=O)Nc1ccc(Nc2nc(-c3c(C)nn(C)c3C)nc3c2ncn3-c2ccsc2)cc1`?
GPR151 ag: inactive; TEAD-YAP inh: 44; FBW7 activator: inactive; MITF primary: inactive

How did CC(=O)N1CCCC(c2nnc(-c3ccccc3F)s2)C1 (centres undefined) do in these assays?
GPR151 ag: inactive; TEAD-YAP inh: 82; FBW7 activator: inactive; MITF primary: inactive

How did O=C(CSc1ccsc1[N+](=O)[O-])Nc1cc(F)ccc1F do in these assays?
GPR151 ag: inactive; TEAD-YAP inh: 32; FBW7 activator: inactive; MITF primary: inactive

What do the screens show for `CCOc1ccccc1NC(=O)CSc1nc2ccc(OC)cc2cc1C#N`?
GPR151 ag: inactive; TEAD-YAP inh: 48.1; FBW7 activator: inactive; MITF primary: inactive

What do the screens show for `Cc1ccc(NC(=O)CCCCCC2NC(=O)NC2C)cc1` (centres undefined)?
GPR151 ag: inactive; TEAD-YAP inh: inactive; FBW7 activator: inactive; MITF primary: 98.5

What do the screens show for `CCOC(=O)C1=C(C)Nc2nc(SC)nn2C1c1ccc(OC)cc1` (centres undefined)?
GPR151 ag: inactive; TEAD-YAP inh: inactive; FBW7 activator: inactive; MITF primary: inactive

How did Cc1cnc(NC(=O)c2ccccc2F)s1 do in these assays?
GPR151 ag: inactive; TEAD-YAP inh: 64.0; FBW7 activator: inactive; MITF primary: inactive

What do the screens show for `CCN1/C(=C/c2ccc3cc(C)ccc3[n+]2CC)C=Cc2ccccc21`?
GPR151 ag: inactive; TEAD-YAP inh: 92.2; FBW7 activator: inactive; MITF primary: inactive

Results for CCS(=O)(=O)c1ncc(Cl)c(C(=O)Nc2ccc(OC)c(Cl)c2)n1 ?
GPR151 ag: inactive; TEAD-YAP inh: 50; FBW7 activator: inactive; MITF primary: inactive

Results for Nc1ccc2oc(-c3ccccc3Br)nc2c1 ?
GPR151 ag: inactive; TEAD-YAP inh: inactive; FBW7 activator: inactive; MITF primary: inactive

What do the screens show for `Cc1ccccc1-n1nc2c(c1NC(=O)COc1ccc3ccccc3c1)CSC2`?
GPR151 ag: inactive; TEAD-YAP inh: inactive; FBW7 activator: inactive; MITF primary: inactive

Results for O=C(Nc1cc(=O)[nH]c(=O)[nH]1)c1cc([N+](=O)[O-])ccc1Cl ?
GPR151 ag: inactive; TEAD-YAP inh: inactive; FBW7 activator: inactive; MITF primary: inactive

What do the screens show for `COC(=O)c1[nH]c2ccccc2c1Cl`?
GPR151 ag: inactive; TEAD-YAP inh: inactive; FBW7 activator: inactive; MITF primary: inactive

Results for COCCOC(=O)C1=C(C)NC2=C(C(=O)CC(c3cccs3)C2)C1c1ccc(F)cc1 (centres undefined) ?
GPR151 ag: inactive; TEAD-YAP inh: 36!; FBW7 activator: inactive; MITF primary: inactive

What do the screens show for `CCOC(=O)c1c2c(n(C)c1CNC(C)C)C(=O)C(=O)c1ccc(Br)cc1-2`?
GPR151 ag: inactive; TEAD-YAP inh: inactive; FBW7 activator: inactive; MITF primary: inactive

What do the screens show for `Cc1cc(C)nc(Nc2ccc(Oc3ccccc3)cc2)n1`?
GPR151 ag: inactive; TEAD-YAP inh: 46; FBW7 activator: inactive; MITF primary: inactive

What do the screens show for `O=C(NCCN1CCOCC1)c1ccc2nc(-c3ccccc3)c(-c3ccccc3)nc2c1`?
GPR151 ag: inactive; TEAD-YAP inh: inactive; FBW7 activator: inactive; MITF primary: inactive

Results for CCCS(=O)(=O)N1CC(=O)N(c2ccccc2CC)C(C)(C(=O)NC2CCCCC2)C1 (centres undefined) ?
GPR151 ag: inactive; TEAD-YAP inh: inactive; FBW7 activator: inactive; MITF primary: inactive

What do the screens show for `CCOC(=O)N1CCC(N(CCN(C)C)C(=S)Nc2cccc(CC)c2)CC1`?
GPR151 ag: inactive; TEAD-YAP inh: inactive; FBW7 activator: inactive; MITF primary: inactive

How did O=C(NCCc1ccccc1)c1ccc(OC2CCN(C(=O)Cn3cncn3)CC2)cc1 do in these assays?
GPR151 ag: inactive; TEAD-YAP inh: 76.5; FBW7 activator: inactive; MITF primary: inactive

Results for Cc1cc2ncn(C(=O)c3c(-c4ccccc4)noc3C)c2cc1C ?
GPR151 ag: inactive; TEAD-YAP inh: inactive; FBW7 activator: inactive; MITF primary: inactive

Results for CCCOc1ccc(C2NC(=O)NC(C)=C2C(=O)OC2CCCC2)cc1 (centres undefined) ?
GPR151 ag: inactive; TEAD-YAP inh: 56; FBW7 activator: inactive; MITF primary: inactive

What do the screens show for `S=c1n(CN2CCOCC2)nc2c(Cl)cc(Cl)cn12`?
GPR151 ag: inactive; TEAD-YAP inh: inactive; FBW7 activator: inactive; MITF primary: inactive

Assay outcomes: PubChem, The Scripps Research Institute Molecular Screening Center
